Experimental data from ChEMBL document CHEMBL3988442, “University of Dundee, Small-Polar-MMV Screening Library” (2021).
The campaign covered roughly 48,000 compounds. About 13,000 (27%) showed an effect of 50% or more. Some of the results follow.

Test system: Wolbachia pipientis
Experiment: Anti-Wolbachia Cell-Based Screen
Assay type: functional
Parameters: scale not given: in the data most compounds retested in dose-response had high values
Conditions: 5 µM

SMILES | Percent Effect [%]
Cc1nc(N2CCCC2)nc(C)c1NS(C)(=O)=O | 5.529
CCC[C@H]1CN(CCOC)C[C@@H]1NC(=O)Cn1cc(C)cn1 | -1.609
Cc1cccc(-c2nnc(C(C)N3CCn4c(C)nnc4C3)o2)c1 (configuration not stated) | 3.143
Cc1nc(C)n(CC2CN(CCCOc3ccccc3)CCO2)n1 (configuration not stated) | 117
O=C(NCC1CCOC1)c1ccc(OCC(F)(F)F)nc1 (configuration not stated) | -6.921
Cc1ccc2c(c1)C1(CCNCC1)CC2N1CCOCC1 (configuration not stated) | 0.9204
COc1ccc(-c2nc(CCNc3nnc(C)c(C)c3C#N)co2)cc1 | 14.52
CCCOC1CCCN(C(=O)c2ccnc(N3CCN(C)CC3)c2)C1 (configuration not stated) | -2.412
CC(C)n1cnnc1Cn1c(=O)cnc2ccccc21 | -19.8
CC(C)c1csc(C2CCCN(C(=O)c3ncccn3)C2)n1 (configuration not stated) | 1.009
O=C(CCN1CCCC1c1ccccn1)N1CCc2ccccc2C1 (configuration not stated) | 1
Cc1nc(C(C)C)ncc1C(=O)N1CCc2c(nc(N(C)C)[nH]c2=O)C1 | -2.755
COc1ccc(C)cc1CN(Cc1nc(C)c(C)o1)C1CCN(C)C1 (configuration not stated) | -12.97
O=C(NC1CCCC1)[C@@H]1C[C@@H]2CCN(Cc3ccoc3)C[C@H]2O1.O=C(O)C(F)(F)F | 111.5
O=C1NCC2(CCCN(Cc3ccc(Cl)s3)C2)Oc2ccccc21 (configuration not stated) | 7.994
Cc1nc(C)n(C2CCCN(C(=O)CCCOc3ccccc3)C2)n1 (configuration not stated) | 1.016
CC[C@@H](C)[C@@H](N)C(=O)Nc1cccc(-c2cnc(NCCO)nc2)c1 | 122.5
CCN(C(=O)c1ccc2nncn2c1)C(C)Cc1ccc(OC)cc1 (configuration not stated) | 0.4912
O=C(Cc1cccs1)N1Cc2nc(CN3CCCC3)oc2C1 | 101.2
c1ccc(OCCCN2CCOC(CNc3cccnn3)C2)cc1 (configuration not stated) | 96.43
CCn1cnnc1CNC(=O)CCC(=O)c1ccc2c(c1)OCCO2 | 5.212
CC(C)c1nn(C)c(N2CCOCC2)c1CNCC(=O)N(C)C | -5.66
Cc1ncc2c(n1)CN(CC(=O)Nc1cccnc1)CC2 | 115.5
CN(C(=O)CCNC(=O)C1COc2ccccc21)c1ccccc1 (configuration not stated) | 1.32
Cc1cc(C(=O)NCC2CCCO2)c(C)n1-c1cccnc1 (configuration not stated) | -0.4746

SMILES | Percent Effect [%]
CC1CCN(CC(=O)NC(C#N)c2cnn(-c3ccccc3)c2)CC1 (configuration not stated) | -3.926
O=CO.c1cc2nccc(CC3CCCN(C4CCOCC4)CC3)c2cn1 (configuration not stated) | 113.5
N#Cc1ccc(OC2CCN(C(=O)COCC3CCCO3)CC2)cc1 (configuration not stated) | -13.18
O=C(CCOc1cccc(Cl)c1)N1CCN(c2cnccn2)CC1 | 103.8
CN1CCN(CCCNC(=O)C2CCCCC2)CC1 | -13.83
COc1ccc(CNC(C)c2cnc3cc(C)nn3c2C)cc1 (configuration not stated) | 8.81
Cc1ccc(C(=O)NCC2CCN(C)c3ccccc32)c(=O)[nH]1 (configuration not stated) | -6.721
COCCNC(=O)Cn1c(-c2ccc(F)cc2)nc(C)c(CCO)c1=O | 103.8
Cc1cc(C(=O)N2CCCC3(COCCN(c4ncccn4)C3)C2)[nH]n1.O=C(O)C(F)(F)F.O=C(O)C(F)(F)F (configuration not stated) | -11.88
O=C(CN1C(=O)c2ccccc2CS1(=O)=O)c1ccc(Cl)cc1 | -11.99
CCOCCCNc1nc2c(s1)c(C)nn2C | 6.024
Cc1nc(CN(CCS(C)(=O)=O)C(C)C)cs1 | -0.8172
O=C(NCc1ccnc(C2CCCOC2)n1)c1cccs1 (configuration not stated) | 112.2
Cc1cccc(CN(Cc2cccnc2)C2CC(C)(C)NC(C)(C)C2)n1.O=C(O)CC(O)(CC(=O)O)C(=O)O | 68.09
O=C(NCCNc1cnccn1)N1CCCC1 | 0.5946
CCn1cc(NC(=O)NCC2(N3CCOCC3)CCSC2)cn1 (configuration not stated) | -22.54
CCc1ccc(OCCN(C)C(=O)c2ccncc2Cl)cc1 | -12.28
CN1CCN(C(=O)c2cccc(S(=O)(=O)NCC3(C)COC3)c2)CC1 | -15.33
Cc1ccc2c(c1)CN(C(=O)c1cccnc1)C(CN(C)C)CO2.Cl (configuration not stated) | 73.73
O=C(c1ccc2[nH]ccc2c1)N1CCCSCC1CN1CCCC1 (configuration not stated) | 105.2
COCc1nnn2c1CN(C(=O)c1c[nH]cn1)CCC2 | -0.6058
C[S+]([O-])CCNCc1ccc(OCc2cscn2)cc1 (configuration not stated) | 1.801
O=C1CC2(CCN(c3nncs3)C2)CN1c1cncnc1 (configuration not stated) | 102.2
CCc1nc(CNCC2(C(N)=O)CCOCC2)cs1 | 1.973
CC(C)NC(=O)CCNC(=O)c1c(Br)c2ccccc2n1C | 2.193

SMILES | Percent Effect [%]
O=C(c1cccn1Cc1cccs1)N1CCN(C2CC2)CC1 | 5.207
CCNC(=O)CN(CC)Cc1nc2c(F)cccc2n1CC | -0.387
O=C(c1nc(Cc2c[nH]c3ccccc23)no1)N1CCCCC1 | 107.9
COCCN1CCC2(CC1)COc1ccccc1S(=O)(=O)N(C)C2 | 110
COCCOC1CCN(C(C(=O)O)c2c(Cl)cccc2OC)CC1 (configuration not stated) | 87.97
Cc1nn(C)c(C)c1CC(C)NC(=O)NCc1ccoc1C (configuration not stated) | -1.757
CNC(=O)Cc1ccc(-n2ccnc2-c2cccc(C(=O)O)c2)cc1 | -25.18
Cc1ccc2c(n1)N(Cc1cccnc1)CCN(Cc1cnn(C)c1)C2 | 105.8
COc1c(CNCCNC(=O)c2ccco2)c(C)nn1C | 8.194
CC(NC(=O)CCC(=O)c1cccs1)c1nnc2n1CCCCC2 (configuration not stated) | -1.581
CC(=O)N(C)CC(=O)Nc1cnc(-n2ccnc2C)nc1 | 9.823
O=S(=O)(c1cccnc1)N1CCC(OCCCc2ccccc2)C1 (configuration not stated) | -0.692
O=C(CN1CCOCS1(=O)=O)NCCc1ccc(Cl)cc1 | 2.599
O=C(N[C@@H]1CCCNC1)C1(Oc2ccc(Cl)cc2)CCNCC1 | -9.041
COC(=O)N1CCC2(CC1)N=C(CCC(C)C)NC2=O | -0.8032
Cn1nc(C(=O)NC2CC(C)(C)NC(C)(C)C2)cc1NC(=O)C1CC1 | -0.3555
Cc1nnc([C@@H]2CC[C@@H]3[C@@H](CCN3S(=O)(=O)C3CC3)O2)o1 | 10.23
CN(CC(N)=O)Cc1cc(Cl)cc2cccnc12 | -12.39
CC(C)c1cc(C2CCCN2Cc2nc(-c3ccco3)no2)no1 (configuration not stated) | -36.51
COCC(C)NC(=O)N(C)Cc1cc(C)on1 (configuration not stated) | -2.25
COCCCN1CC2(CCC1=O)CCN(Cc1cc(C(C)C)no1)CC2 | -3.554
O=C(NC1CC1)c1cc(NC(=O)N2CCCC2)ccc1Cl | -51.77
CN(C)c1ccccc1C(=O)N1C[C@@H](CN2CCOCC2)[C@@H](CO)C1 | 9.943
CN(CC(N)=O)Cc1ccc(F)cc1Cl | -24.21
Cc1nc(C)n(CC2CCCN(CCCOc3ccc(F)cc3)C2)n1 (configuration not stated) | 86.71

SMILES | Percent Effect [%]
Cn1cc(CN2CC[C@@H]3[C@@H]2CCN3C(=O)c2cccc(F)c2)cn1.O=C(O)C(F)(F)F | -56.05
CCCn1nc(C)c(CNC(=O)c2snnc2C)c1C | -13.49
CNc1ncc(CN(C)C(=O)c2ccccc2C2CCNC2)cn1 (configuration not stated) | -12.29
CC(C)(C)OC(=O)NCC1CCCCN1Cc1cccnc1 (configuration not stated) | 4.728
Cc1cnc(C(=O)N2CCC3(CC2)CC(c2ccccc2)C(=O)N3)cn1 (configuration not stated) | -6.858
N#Cc1cnn(C(=O)COc2ccccc2F)c1N | -3.189
O=C(c1cc(-c2ccco2)nc2c(Cl)cccc12)N1CC[C@H]2CNC[C@H]21 | -4.812
Cc1cccc(N2CCc3ncc(CNc4ccccn4)n3CC2)n1.O=C(O)C(F)(F)F.O=C(O)C(F)(F)F | 88.27
CCC1CN(c2cnn(C)c(=O)c2Cl)CCO1 (configuration not stated) | 22.68
Nc1ncc(-c2cccc(NC(=O)[C@@H]3CCCCN3)c2)cn1 | 116.6
Cc1occc1C(=O)NCC(O)c1ccc(Cl)s1 (configuration not stated) | -1.514
COc1cccc(CN2CCN(c3cccc(C(C)C)n3)CC2)c1F | 77.06
Cc1cc(C(=O)NS(=O)(=O)Cc2ccon2)c(C)n1C(C)C | 19.94
CC(C)COC(C)C(=O)NCc1ccc(-n2cncn2)nc1 (configuration not stated) | -8.308
O=C1CC(NS(=O)(=O)NCc2ccccc2)CN1c1ccccc1Cl (configuration not stated) | 6.599
Cc1cnccc1NCCNC(=O)C1CCCN(Cc2ccco2)C1 (configuration not stated) | 5.628
CCS(=O)(=O)N1CCc2ncnc(C)c2CC1 | -1.649
O=C(NCCN1CCCC(CO)C1)c1ccc2sccc2c1 (configuration not stated) | 0.9044
CN(C)C(=O)N1CCCC2(CCN(Cc3ccc(Cl)c(F)c3)C2)C1 (configuration not stated) | 2.484
Cc1cc(C)n(Cc2ccc(-c3noc(C(=O)NCCO)n3)cc2)n1 | 112.8
O=c1[nH]c(N2CC(O)C2)nc2c1cnn2-c1ccccc1 | 21.25
CCc1nc(C)sc1CN1CCc2[nH]nc(-c3ccc(F)c(F)c3)c2C1 | 80.67
